The source of these data is PubChem BioAssay (EPA / NIEHS).

The source made the active and inactive calls. How the source made its calls: active means hit-call score of the fitted dose curve at least 0.9, where 1 is the maximum; inactive means score below 0.9.

Read-out in the assay: Epidermal growth factor receptor (EGFR), EGFR (gene 1956)
As to the kind of experiment: BSK_hDFCGF_EGFR: BioMAP Diversity Plus: hDFCGF Assay for Epidermal growth factor receptor (EGFR) Biomarker Activity (AID 2283057). The conditions noted are these: primary human foreskin fibroblasts; actives raise or lower the signal. The method, then:
BSK_hDFCGF is a cell-based, multiplexed-readout assay that uses foreskin fibroblast, a human skin primary cell, with measurements taken at 24 hours after chemical dosing in a 96-well plate.BSK_hDFCGF_EGFR is an assay component measured in the BSK_hDFCGF assay. It measures EGFR antibody related to regulation of gene expression using ELISA technology.Data from the assay component BSK_hDFCGF_EGFR was analyzed into 1 assay endpoint. This assay endpoint, BSK_hDFCGF_EGFR, was analyzed with bidirectional fitting relative to DMSO as the negative control and baseline of activity. Using a type of binding reporter, gain or loss-of-signal activity can be used to understand changes in the signaling as they relate to the gene EGFR. Furthermore, this assay endpoint can be referred to as a primary readout, because this assay has produced multiple assay endpoints where this one serves a signaling function. To generalize the intended target to other relatable targets, this assay endpoint is annotated to the kinase intended target family, where the subfamily is receptor tyrosine kinase.
The levels of cell surface (or secreted, indicated by the prefix "s") biomarker endpoints were measured by ELISA. Overt cytotoxicity to cells in confluent adherent cultures (all systems other than the BT system) was assessed by measuring total protein levels using sulforhodamine B (SRB) staining in parallel cultures at the time of biomarker measurements, indicated as SRB endpoints. For proliferation assays for adherent cell types, individual cell types are cultured at sub-confluence and relative cell numbers quantified by SRB staining at time points optimized for each system (48 h: 3C and CASM3C systems; 72 h: BT and HDF3CGF systems; 96 h: SAg system). SRB was performed by staining cells with 0.1% SRB after fixation with 10% TCA and reading wells at 560 nm.Viability and proliferation of PBMC (T cells) was quantified by Alamar Blue reduction for the SAg and BT systems. For PBMC viability (referred to as PBMC Cytotoxicity within the assay endpoint names), cells were plated (75,000/well in a 96-well plate) and then chemical samples added for 1 h before addition of activators, SEB and TSST-1 (20 ng/mL final concentration each). Cells were incubated for 90 h. Then, Alamar Blue (20 uL/well) (Invitrogen, Cat DAL1100) was added for 6 h, and the plates were read with a fluorescence microplate reader at 546/580 nm (excitation/emission). For PBMC proliferation, cells were plated and activated as above but incubated for only 16 h prior to addition of Alamar Blue. Plates were read after 6 h.
Turning to `COCCOCCOCCOC`, the result was inactive.

On to `CCCCC(CC)COC(=O)c1ccc(C(=O)OCC(CC)CCCC)cc1` (stereo not given), for which the outcome was inactive.

As for `CC(C)=CCC/C(C)=C\CO`, the outcome was inactive.

As to `COc1ccc(-n2nc(C(F)F)cc2-c2ccc(S(C)=O)cc2)cc1` (stereo not given), the result was inactive.

On to `CCCC(=O)OCC`, for which the outcome was inactive.

On to `CCOc1cccc(-n2cc(C(=O)N3CCN(c4cc(C(=O)O)c5ccccc5c4)CC3)nc2-c2ccc(C)cc2)c1`, for which the AC50 (as a rule, the concentration at which the activity in the assay is half-maximal) is 5.21 µM (active).

Consider `Nc1cccc(N)c1`, for which the outcome was inactive.

`CCCCCCCCO`: the result was inactive.

Turning to `O=C1OC(=O)C2C3C=CC(C3)C12` (stereo not given), the result was inactive.

As for `CC(C)CCO`, the result was inactive.

For `CC(C)(O)c1coc(S(=O)(=O)NC(=O)Nc2c3c(cc4c2CCC4)CCC3)c1`, the outcome was inactive.

Take `Fc1ccccc1[C@@H](F)COC1CCC(Nc2ncnc3[nH]ncc23)CC1` (stereo not given in full): the outcome was inactive.

On to `COC(=O)c1c(Cl)c(Cl)c(C(=O)OC)c(Cl)c1Cl`, for which the outcome was inactive.

On to `Cc1ccc(N)cc1O`, for which the result was inactive.

Consider `Cn1cnc([N+](=O)[O-])c1Sc1ncnc2nc[nH]c12`, for which the result was inactive.

Regarding `CCCCC(CC)COC(=O)CCCCCCCCC(=O)OCC(CC)CCCC` (stereo not given), the outcome was inactive.

As for `CNS(=O)(=O)c1cc(C(=O)N2CCC(CCN3C4CCC3CC(n3c(C)nc5ccccc53)C4)(c3cccc(F)c3)CC2)c(Cl)cc1F` (stereo not given), the outcome was inactive.

With `Nc1ccc(Nc2ccccc2)cc1`, the outcome was inactive.

With `C[C@](N)(Cc1ccc(O)c(O)c1)C(=O)O`, the result was inactive.

Take `CC(C)CCCCCCOC(=O)c1ccc(C(=O)OCCCCCCC(C)C)c(C(=O)OCCCCCCC(C)C)c1`: the outcome was inactive.

For `Cc1[nH]cnc1C[C@H]1CCc2c(C)c3ccccc3n2C1=O`, the outcome was inactive.

Take `Cc1ccc(C)c(O)c1`: the outcome was inactive.

On to `CC(=O)OC[C@H]1O[C@@](COC(C)=O)(O[C@H]2O[C@H](COC(C)=O)[C@@H](OC(C)=O)[C@H](OC(C)=O)[C@H]2OC(C)=O)[C@@H](OC(C)=O)[C@@H]1OC(C)=O`, for which the outcome was inactive.

On to `CCn1nc(Cc2ccccc2)cc1C1CCN(C[C@H]2C[C@H](N(C)[C@@H](C(=O)O)C(C)C)C[C@@H]2c2cccc(F)c2)CC1`, for which the outcome was inactive.

`Clc1nc(Cl)c(Cl)c(Cl)c1Cl`: the result was inactive.

Regarding `Cc1ccc(S(=O)(=O)O)cc1C`, the result was inactive.

Turning to `Cn1c(=O)cc(Oc2ccc(F)cc2F)c2cnc(NCC(C)(C)O)nc21`, the result was inactive.

Regarding `COc1cccc(-c2ccc(/C=C\CN3CCCCCC3)cc2Cl)c1`, the AC50 was 32.2 µM (active).

On to `CCOC(=O)CC(CC(=O)OCC)(OC(C)=O)C(=O)OCC`, for which the result was inactive.

As for `C1N2CN3CN1CN(C2)C3`, the result was inactive.

With `COC(=O)CC(=O)OC`, the result was inactive.

For `C1=CCCC=CCCC=CCC1`, the result was inactive.

For `Cc1ccc(O)cc1`, the outcome was inactive.

Turning to `CCCCCCCCCCCCCCCO`, the result was inactive.

In the case of `CCc1cc(SCc2sc(-c3ccc(C(F)(F)F)cc3)nc2CN2CCN(c3ccc(OC)cc3)CC2)ccc1OCC(=O)O`, the AC50 was 1.94 µM (active).

Take `O=c1n(CC2CO2)c(=O)n(CC2CO2)c(=O)n1CC1CO1` (stereo not given): the AC50 was 30.7 µM (active).

`C=CC(=C)CCC=C(C)C`: the result was inactive.

As to `CC(C)=CCCC(C)CCO` (stereo not given), the outcome was inactive.

`O=C(O)c1cc(N=Nc2ccc(S(=O)(=O)Nc3ccccn3)cc2)ccc1O`: the outcome was inactive.

For `CC(O)CN(CCN(CC(C)O)CC(C)O)CC(C)O` (stereo not given), the result was inactive.
